From ChEMBL document CHEMBL3988442, “University of Dundee, Small-Polar-MMV Screening Library” (2021) come the findings set out here.

Holding throughout (design): scale not given: direction of the effect not stated beside the values
Experiment [1] has as its target Protein translocase subunit SecA (Escherichia coli (strain K12)) (UniProt P10408). Briefly: Assay to Identify E. coli SecA ATPase Inhibitors. It is filed as functional. To be noted: 30 µM.
Experiment [2] concerns the target T1, Ubiquitin-activating enzyme e1, putative (Leishmania donovani (strain BPK282A1)) (UniProt E9BSI1).
T1 sequence (whole entry): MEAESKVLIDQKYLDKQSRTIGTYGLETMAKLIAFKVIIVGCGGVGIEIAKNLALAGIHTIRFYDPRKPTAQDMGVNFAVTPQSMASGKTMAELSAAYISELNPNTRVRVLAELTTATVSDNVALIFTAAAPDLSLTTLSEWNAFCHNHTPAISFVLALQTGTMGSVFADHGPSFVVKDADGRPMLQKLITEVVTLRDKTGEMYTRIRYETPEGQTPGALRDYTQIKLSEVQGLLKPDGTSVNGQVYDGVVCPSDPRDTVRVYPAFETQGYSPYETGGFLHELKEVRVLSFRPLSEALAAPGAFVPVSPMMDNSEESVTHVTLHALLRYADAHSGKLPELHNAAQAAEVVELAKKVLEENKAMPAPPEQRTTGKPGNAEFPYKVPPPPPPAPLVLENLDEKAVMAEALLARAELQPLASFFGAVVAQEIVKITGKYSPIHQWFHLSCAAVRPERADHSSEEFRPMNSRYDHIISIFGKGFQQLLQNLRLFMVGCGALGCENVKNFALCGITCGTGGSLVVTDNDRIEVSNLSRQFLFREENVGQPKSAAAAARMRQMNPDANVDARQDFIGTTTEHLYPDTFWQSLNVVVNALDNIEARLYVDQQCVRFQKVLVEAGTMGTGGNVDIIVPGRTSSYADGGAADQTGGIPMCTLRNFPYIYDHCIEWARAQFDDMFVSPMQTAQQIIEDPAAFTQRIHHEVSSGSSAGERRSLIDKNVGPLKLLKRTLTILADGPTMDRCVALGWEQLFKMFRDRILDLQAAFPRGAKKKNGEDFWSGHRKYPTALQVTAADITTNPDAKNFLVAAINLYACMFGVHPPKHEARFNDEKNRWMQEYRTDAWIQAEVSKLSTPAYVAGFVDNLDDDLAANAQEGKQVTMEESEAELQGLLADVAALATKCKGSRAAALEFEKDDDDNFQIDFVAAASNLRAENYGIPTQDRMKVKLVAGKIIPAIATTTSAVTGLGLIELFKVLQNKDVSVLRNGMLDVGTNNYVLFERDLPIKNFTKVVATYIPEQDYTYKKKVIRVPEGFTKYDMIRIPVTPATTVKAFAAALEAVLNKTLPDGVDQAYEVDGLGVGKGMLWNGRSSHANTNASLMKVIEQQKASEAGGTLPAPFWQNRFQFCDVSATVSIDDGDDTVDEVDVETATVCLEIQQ
Nature of the experiment: Leishmania donovani Ubiquitin Activating Enzyme (LdE1). To be noted: 30 µM. It counts as functional.

Experiment [3] deals with AMP-activated protein kinase, AMPK (Homo sapiens) (UniProt P54646+O43741+P54619+Q9UGJ0+Q9Y478+Q13131+Q9UGI9). Briefly: AMP-dependent Kinase enzyme assay. An in vitro enzyme assay that detects ADP turnover that is directly proportional to AMPK activity. This uses naive AMPK that is activated during the assay with MK-8722. It is filed as functional. As to conditions: 30 µM.

In experiment [4] the target is Sialic acid-binding Ig-like lectin 9 (Homo sapiens) (UniProt Q9Y336). Nature of the experiment: Hs-Siglec9 ALPHAscreen SOP 20170721. As to conditions: 10 µM.
For experiment [5], the system named is Trypanosoma cruzi. Nature of the experiment: Trypanosoma cruzi phosphomannomutase and mannose-1-phosphate guanylyltransferase assay. It is filed as functional. As to conditions: 10 µM.
Experiment [6] addresses T2, Arginase-2, mitochondrial (Homo sapiens) (UniProt P78540).
T2 sequence (whole entry): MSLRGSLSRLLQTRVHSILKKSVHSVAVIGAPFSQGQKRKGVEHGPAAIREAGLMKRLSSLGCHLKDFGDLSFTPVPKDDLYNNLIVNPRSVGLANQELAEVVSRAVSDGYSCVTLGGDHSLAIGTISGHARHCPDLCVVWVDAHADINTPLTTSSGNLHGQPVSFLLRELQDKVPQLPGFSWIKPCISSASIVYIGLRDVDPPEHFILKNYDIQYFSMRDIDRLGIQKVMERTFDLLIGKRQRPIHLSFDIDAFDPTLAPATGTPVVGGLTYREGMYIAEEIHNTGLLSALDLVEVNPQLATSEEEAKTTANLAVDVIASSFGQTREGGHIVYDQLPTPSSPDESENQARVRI
Nature of the experiment: in vitro enzyme assay to detect the production of urea directly proportional to the activity of Arginase II. Further: in the data most compounds retested in dose-response had high values. To be noted: 33.3 µM. It is filed as functional.

For experiment [7], the target named is T3, Proteasome subunit beta (Trypanosoma cruzi) (UniProt O96673).
T3 sequence (whole entry): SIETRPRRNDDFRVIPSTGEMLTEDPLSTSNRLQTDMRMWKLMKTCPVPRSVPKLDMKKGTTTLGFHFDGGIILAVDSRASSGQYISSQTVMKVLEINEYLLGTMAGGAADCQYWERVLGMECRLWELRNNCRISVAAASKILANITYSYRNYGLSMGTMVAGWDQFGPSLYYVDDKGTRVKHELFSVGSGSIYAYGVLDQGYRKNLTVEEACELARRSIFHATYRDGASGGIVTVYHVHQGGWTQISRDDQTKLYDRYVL
Nature of the experiment: Trypanosoma cruzi proteasome chymotrypsin-like activity (TcProtChymo) assay. Further: in the data most compounds retested in dose-response had high values. It is filed as functional. To be noted: 9.37 µM.

The species entered for experiment [8] is Homo sapiens. Briefly: To identify inhibition of the IFN signalling (Jak-Stat) pathway via expression of an eGFP reporter gene under the control of an IFN-stimulated response element (ISRE) containing MxA promoter. It counts as functional. To be noted: 30 µM. (Reporter assays use an easily measured gene product as a stand-in for the process of interest.)

The target in experiment [9] is T4, Tyrosyl-tRNA synthetase, putative (Trypanosoma cruzi (strain CL Brener)) (UniProt Q4DSP6).
T4 sequence (whole entry): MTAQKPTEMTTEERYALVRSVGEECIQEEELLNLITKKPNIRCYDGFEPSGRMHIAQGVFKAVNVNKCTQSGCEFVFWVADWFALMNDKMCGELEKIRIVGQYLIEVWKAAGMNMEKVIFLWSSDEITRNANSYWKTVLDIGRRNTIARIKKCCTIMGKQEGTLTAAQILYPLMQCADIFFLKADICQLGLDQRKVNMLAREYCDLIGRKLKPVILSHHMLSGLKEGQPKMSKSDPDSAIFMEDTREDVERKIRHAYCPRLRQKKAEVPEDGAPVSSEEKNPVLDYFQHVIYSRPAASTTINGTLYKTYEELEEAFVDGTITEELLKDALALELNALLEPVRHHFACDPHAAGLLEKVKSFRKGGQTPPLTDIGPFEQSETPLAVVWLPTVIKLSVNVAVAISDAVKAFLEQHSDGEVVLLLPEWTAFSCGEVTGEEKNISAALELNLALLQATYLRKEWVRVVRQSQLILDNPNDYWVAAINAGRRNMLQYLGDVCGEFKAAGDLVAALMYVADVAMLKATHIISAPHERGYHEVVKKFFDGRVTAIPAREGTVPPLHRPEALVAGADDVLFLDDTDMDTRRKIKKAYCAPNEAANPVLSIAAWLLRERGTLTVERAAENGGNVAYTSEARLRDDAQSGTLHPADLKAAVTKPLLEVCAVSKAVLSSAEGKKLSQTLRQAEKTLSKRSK
Briefly: Trypanosoma cruzi tyrosyl tRNA synthetase (TcYRS) _High Tyrosine SOP. Further: in the data most compounds retested in dose-response had high values. It is filed as functional. As to conditions: 30 µM.

In experiment [10] the target is T4, Tyrosyl-tRNA synthetase, putative (Trypanosoma cruzi (strain CL Brener)). Nature of the experiment: Trypanosoma cruzi tyrosyl tRNA synthetase (TcYRS) SOP. It counts as functional. To be noted: 30 µM.
Experiment [11] has as its target Chromo domain-containing protein 1 (Saccharomyces cerevisiae (strain ATCC 204508 / S288c) (Baker's yeast)) (UniProt P32657). Nature of the experiment: ScCHD-1 Enzyme Inhibition Assay. Further: in the data most compounds retested in dose-response had high values. It counts as functional. To be noted: 30 µM.

For some of these results: Potency and affinity values are given separately.

Sequence of Chromo domain-containing protein 1 (Saccharomyces cerevisiae (strain ATCC 204508 / S288c) (Baker's yeast)) (P32657 whole entry, the tested form may be a part): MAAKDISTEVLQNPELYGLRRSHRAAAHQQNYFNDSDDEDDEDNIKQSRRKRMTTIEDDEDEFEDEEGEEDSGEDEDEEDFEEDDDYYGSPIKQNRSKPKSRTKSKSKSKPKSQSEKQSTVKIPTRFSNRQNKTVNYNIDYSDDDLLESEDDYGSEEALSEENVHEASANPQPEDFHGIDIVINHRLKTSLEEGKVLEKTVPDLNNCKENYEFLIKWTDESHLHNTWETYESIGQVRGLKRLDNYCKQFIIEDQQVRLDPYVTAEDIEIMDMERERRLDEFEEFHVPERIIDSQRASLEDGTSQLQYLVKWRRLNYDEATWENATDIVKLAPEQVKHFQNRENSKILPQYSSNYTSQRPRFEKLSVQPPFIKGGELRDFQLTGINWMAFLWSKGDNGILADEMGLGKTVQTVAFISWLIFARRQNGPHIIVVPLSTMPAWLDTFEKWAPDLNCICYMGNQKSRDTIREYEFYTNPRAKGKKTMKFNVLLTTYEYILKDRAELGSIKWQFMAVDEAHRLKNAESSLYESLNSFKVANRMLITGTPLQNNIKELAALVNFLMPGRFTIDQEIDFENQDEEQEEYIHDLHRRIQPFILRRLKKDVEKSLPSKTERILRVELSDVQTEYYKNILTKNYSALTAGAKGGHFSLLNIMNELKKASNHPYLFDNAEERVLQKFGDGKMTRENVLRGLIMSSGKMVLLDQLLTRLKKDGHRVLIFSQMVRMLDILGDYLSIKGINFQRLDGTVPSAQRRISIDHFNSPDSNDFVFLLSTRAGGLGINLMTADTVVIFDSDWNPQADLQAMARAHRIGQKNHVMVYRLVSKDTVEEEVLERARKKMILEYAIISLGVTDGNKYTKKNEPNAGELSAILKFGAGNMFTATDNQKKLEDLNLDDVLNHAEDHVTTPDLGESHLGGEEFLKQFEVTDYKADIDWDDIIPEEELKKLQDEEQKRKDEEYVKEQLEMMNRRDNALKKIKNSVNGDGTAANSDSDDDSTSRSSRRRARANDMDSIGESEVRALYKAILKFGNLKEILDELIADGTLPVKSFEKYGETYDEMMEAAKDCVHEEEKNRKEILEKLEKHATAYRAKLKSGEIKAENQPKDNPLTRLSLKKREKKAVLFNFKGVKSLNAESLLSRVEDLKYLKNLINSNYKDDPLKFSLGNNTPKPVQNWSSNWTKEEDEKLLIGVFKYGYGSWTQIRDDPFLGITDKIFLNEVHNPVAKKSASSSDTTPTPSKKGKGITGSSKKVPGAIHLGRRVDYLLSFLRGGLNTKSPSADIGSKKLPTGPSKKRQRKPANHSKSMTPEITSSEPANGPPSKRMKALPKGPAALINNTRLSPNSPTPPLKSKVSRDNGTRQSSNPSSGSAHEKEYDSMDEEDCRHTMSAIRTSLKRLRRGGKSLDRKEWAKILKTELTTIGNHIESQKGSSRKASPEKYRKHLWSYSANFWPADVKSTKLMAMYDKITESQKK
Sequence of Protein translocase subunit SecA (Escherichia coli (strain K12)) (P10408 whole entry): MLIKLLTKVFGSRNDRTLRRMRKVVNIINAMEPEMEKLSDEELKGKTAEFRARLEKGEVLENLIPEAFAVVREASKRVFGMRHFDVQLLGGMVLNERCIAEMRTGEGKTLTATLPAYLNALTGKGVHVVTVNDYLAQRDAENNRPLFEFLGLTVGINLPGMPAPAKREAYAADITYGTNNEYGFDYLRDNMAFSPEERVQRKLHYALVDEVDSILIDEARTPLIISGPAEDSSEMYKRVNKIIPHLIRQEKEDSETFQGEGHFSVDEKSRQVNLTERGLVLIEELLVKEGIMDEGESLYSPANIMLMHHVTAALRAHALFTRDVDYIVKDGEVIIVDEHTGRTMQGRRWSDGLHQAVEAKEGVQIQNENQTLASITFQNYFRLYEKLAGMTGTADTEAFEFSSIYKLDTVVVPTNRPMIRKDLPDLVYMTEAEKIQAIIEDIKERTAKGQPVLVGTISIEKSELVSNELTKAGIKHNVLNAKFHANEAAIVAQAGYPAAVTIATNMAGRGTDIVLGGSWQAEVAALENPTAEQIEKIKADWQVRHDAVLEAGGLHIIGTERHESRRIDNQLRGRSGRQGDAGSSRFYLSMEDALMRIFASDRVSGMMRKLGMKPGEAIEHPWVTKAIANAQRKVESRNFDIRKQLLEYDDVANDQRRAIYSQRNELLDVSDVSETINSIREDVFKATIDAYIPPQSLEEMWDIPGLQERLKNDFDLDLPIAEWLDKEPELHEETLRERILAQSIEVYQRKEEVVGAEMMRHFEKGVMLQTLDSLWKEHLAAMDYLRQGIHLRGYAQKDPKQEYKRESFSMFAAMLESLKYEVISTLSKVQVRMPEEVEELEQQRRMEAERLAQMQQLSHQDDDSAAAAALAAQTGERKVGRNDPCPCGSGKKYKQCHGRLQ
Sequence of Sialic acid-binding Ig-like lectin 9 (Homo sapiens) (Q9Y336 whole entry): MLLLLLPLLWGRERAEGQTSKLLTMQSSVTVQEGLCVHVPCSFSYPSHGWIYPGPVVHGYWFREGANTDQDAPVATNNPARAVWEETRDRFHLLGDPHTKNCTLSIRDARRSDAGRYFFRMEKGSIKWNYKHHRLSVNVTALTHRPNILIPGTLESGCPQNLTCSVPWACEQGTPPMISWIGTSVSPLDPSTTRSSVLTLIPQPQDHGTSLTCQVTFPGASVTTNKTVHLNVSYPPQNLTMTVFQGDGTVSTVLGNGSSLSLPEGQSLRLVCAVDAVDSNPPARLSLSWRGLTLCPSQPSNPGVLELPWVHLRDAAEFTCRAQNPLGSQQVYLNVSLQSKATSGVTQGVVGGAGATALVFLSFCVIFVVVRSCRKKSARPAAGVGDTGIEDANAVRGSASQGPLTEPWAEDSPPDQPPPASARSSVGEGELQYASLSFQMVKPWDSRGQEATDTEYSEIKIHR

Turning to `Cc1nc(C2CCCN(C(=O)c3cnn(C(C)(C)C)c3)C2)no1` (stereo not drawn), the Percent Effect in experiment [1] was -11.7%; in experiment [2], 16.5%; in [3], -6.15%; in experiment [4], -0.567%; in [5] it was 4.82%; in experiment [6] it was -1.07%. For the same molecule, the Percent Effect in [7] is 2.74%; in [8], -0.962%; in experiment [9] it was 4.17%; in experiment [10], 12.7%; in [11] it was -34.2%.
Consider `CC(C)c1ncc2c(n1)CN(Cc1nc(Cc3ccccc3)no1)CC2`, for which the Percent Effect was -3.61% in experiment [1]; 10.8% in experiment [2]; -1.07% in experiment [3]; 3.74% in experiment [4]; 2.69% in [5]; -2.77% in experiment [6]. Further, the Percent Effect in [7] is -5.92%; in experiment [8], 10.2%; in experiment [9], 17.8%; in experiment [10], 23.2%; in experiment [11], 0.435%.
As for `O=C(NC1CC1)[C@H]1C[C@H]2OCC[C@H]2N(CC2CCOCC2)C1`, the Percent Effect is -7.27% in experiment [1]; 0% in [2]; 1.56% in experiment [3]; 2.95% in [4]; -3.28% in experiment [5]; -51.1% in [6]. For the same molecule, the Percent Effect in [7] was 7.18%; in experiment [8] it was 3.71%; in [9], 5.21%; in [10] it was -2.5%; in experiment [11] it was 319%.
Take `CC1CN(C)CCN1C(=O)c1ccn(-c2cccc(Cl)c2)n1` (stereo not drawn): the Percent Effect in experiment [1] is -4.4%; in experiment [2] it was 5.2%; in experiment [3], 3.41%; in [4], 8.46%; in experiment [5] it was 3%; in experiment [6], -4.98%. The Percent Effect in [7] is -5.91%; in experiment [8], -0.574%; in [9], 2.91%; in experiment [10] it was 9.76%; in [11], -7.43%.
Take `COc1ccc(OCCCNC(=O)NCc2csc(C)n2)cc1`: the Percent Effect in experiment [1] was -3.63%; in experiment [2], 16.2%; in experiment [3], 2.75%; in [4] it was -5.68%; in experiment [5] it was 0.65%; in experiment [6], -4.62%. The Percent Effect in [7] was 7.54%; in experiment [8], 20.4%; in experiment [9], 8.91%; in [10], 15.8%; in experiment [11], -3.66%.
On to `COc1cccc(CNC(=O)C(c2cccc(F)c2)N2CCOCC2)c1` (stereo not drawn), for which the Percent Effect was -6.42% in experiment [1]; 18.4% in experiment [2]; -1.09% in [3]; 6.14% in experiment [4]; 2.82% in experiment [5]; -5.92% in experiment [6]. Also, the Percent Effect in experiment [7] was 4.12%; in experiment [8], 5.78%; in [9] it was 6.38%; in experiment [10] it was 18.2%; in [11], -11.1%.
For the molecule `CN1CCC(Oc2ccc(NC(=O)c3ccccc3Br)cc2)CC1`, the Percent Effect in experiment [1] was -0.903%; in experiment [2] it was -2.6%; in [3] it was 0.999%; in [4], 7.1%; in experiment [5] it was 6%; in experiment [6], -4.14%. Further, the Percent Effect in experiment [7] is 10.8%; in experiment [8] it was 7.69%; in experiment [9], 1.07%; in [10], 3.7%; in experiment [11], -4.57%.
As for `Cc1nnc2n1CCN(CCC(=O)Nc1sccc1C#N)C2`, the Percent Effect in experiment [1] was -2.38%; in [2], 13.2%; in experiment [3], -4.92%; in experiment [4], 7.34%; in experiment [5], 0.84%; in [6] it was -0.719%. Also, the Percent Effect was 10.4% in experiment [7]; 9.54% in experiment [8]; 6.4% in experiment [9]; 18.5% in [10]; -2.88% in experiment [11].
